Data on 28 compounds can be found in PubChem BioAssay (NCATS).

Assay [1] is described as follows: qHTS to identify inhibitors of the type 1 interferon - major histocompatibility complex class I in skeletal muscle: primary screen against the NCATS Pharmaceutical Collection (AID 1347407). Further: potency means the concentration at half of the fitted maximal effect. To be noted: human skeletal muscle cells, IFN-b-induced MHC-I HiBiT luminescence, 24 h; series mostly up to 45.9 µM. The procedure, abridged: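 Cells were seeded with 4 ng/ml IFN-beta, incubated 1 h, then dosed with compounds over eight 1:5 steps up to 46 uM final. After 24 h at 37 C, HiBiT lytic reagent was added and luminescence read after 10 min lysis in the dark.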

In assay [2] the target is Protein phosphatase 1D (Homo sapiens) (UniProt O15297). Put plainly: RapidFire Mass Spectrometry qHTS Assay for Modulators of WT P53-Induced Phosphatase 1 (WIP1) (AID 1347424). To be noted: WIP1 dephosphorylation of phosphopeptide, RapidFire MS; series mostly up to 63 µM. Put shortly: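 RapidFire MS readout of dephosphorylated VEPPL-S-QETFS product, with 1 uM isotope-labelled peptide standard. Reaction: 10 nM WIP1, 2 uM phosphopeptide substrate, 5 min, room temperature, after 1 h compound preincubation; stopped with 0.5% formic acid.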

Assay [3] has the same target. Put plainly: Rhodamine-PBP qHTS Assay for Modulators of WT P53-Induced Phosphatase 1 (WIP1) (AID 1347425). The settings on record: recombinant WIP1, Rhodamine-PBP phosphate fluorescence, real-time; series mostly up to 57.5 µM. The procedure, abridged: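 Steps: enzyme with Rh-PBP sensor and compounds, room-temperature incubation of 1 hr, baseline read, addition of VEPPL-pS-QETFS (10 uM final), kinetic fluorescence reads at 525/598 nm. Activity equals final minus baseline signal.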

A short description of assay [4]: Primary qHTS for inhibitors of La Crosse Virus (LACV) - induced cell death in SH-SY5Y cells (AID 1508616). Further: potency means the concentration at half of the fitted maximal effect. The settings on record: SH-SY5Y LACV cytopathicity rescue, ATP luminescence, 6 d; series mostly up to 4.29 µM. The procedure, abridged:
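Rescue of virus-induced death was read as ATPLite luminescence after 6 days at 37C, scaled between DMSO wells with LACV and without virus. Cells were SH-SY5Y, 6000/well, infected at 0.01 MOI after compound addition.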

Assay [5] deals with Calcium and integrin-binding protein 1 (Homo sapiens) (UniProt Q99828). The assay is described as follows: Primary qHTS for Identification of Calcium Integrin Binding Protein 1 (CIB1) Competitor (AID 1508620). Further: top concentration of the series differs between compounds. To be noted: CIB1-GST / FITC-alphaIIb peptide fluorescence polarization; series mostly up to 57.7 µM. The procedure, abridged: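 Fluorescence polarization competition: GST-tagged CIB1 (1 uM final) preincubated with compound 15 min at room temperature, then FITC-labelled alphaIIb peptide (100 nM final) added. After 15 min at room temperature, polarization read at Ex 480/Em 540.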

Assay [6] can be described thus: Counterscreen qHTS for small molecule stabilizers of the endoplasmic reticulum resident proteome: GLuc-NoTag assay (AID 1508627). The settings on record: Gaussia luciferase NoTag secretion counterscreen, luminescence, thapsigargin 100 nM for final 4 h; series mostly up to 76.4 µM. Put shortly:
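Counterscreen line: SH-SY5Y-GLuc-NoTag. Seed, 5 h; compound, 19 h; thapsigargin 100 nM, 4 h; 37C/5% CO2. Readout: secreted GLuc luminescence, coelenterazine 0.07x final, no lysis.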

Assay [7] in a line: Confirmatory qHTS for small molecule stabilizers of the endoplasmic reticulum resident proteome: Secreted ER Calcium Modulated Protein (SERCaMP) assay (AID 1508628). Further: nearly all actives have a fitted effect of over 40% in size. Further: potency means the concentration at half of the fitted maximal effect. To be noted: SERCaMP secreted luciferase ER calcium/proteostasis reporter; series mostly up to 76.3 µM. The procedure, abridged: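 Reporter secretion upon ER calcium depletion (100 nM thapsigargin, 4 h, 37C) is measured as medium luminescence with coelenterazine, after 16 h compound pretreatment of SH-SY5Y-GLuc-SERCaMP cells; primary at three concentrations up to 38.3 uM, follow-up at 11 (up to 76.6 uM).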

Assay [8] can be described thus: qHTS for inhibitors of adenylyl cyclases using a fission yeast platform: a pilot screen against the NCATS LOPAC library (AID 1347410). To be noted: S. pombe CHP2027, fbp1-GFP fluorescence, 18 h, yeast expressing mammalian AC9 and human GNAS; series mostly up to 57.5 µM. Put shortly: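 Growth medium went into the plates first, then compounds were pinned (final up to 57 µM), then CHP2027 yeast were added. Plates were incubated overnight (18 h) at 30C in the dark, and GFP was measured by laser scanning cytometry.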

Assay [9] is described as follows: Validation qHTS assay for inhibitors of Activation Induced Cytidine Deaminase (AID): UDG Counterscreen signal (AID 1347427). The settings on record: biochemical UDG counterscreen, fluorescence signal; series mostly up to 115 µM. The procedure, abridged:
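Fluorescence at 560 nm excitation, 665 nm emission reports UDG signal after 250 mM NaOH (2x) addition and 30 min. Enzymes (AID 1 uM, UDG 2 U/mL, at 4/3x) preincubated 10 min with compound, then 4 h with 4x 250 nM DJC20/DJC23 substrate at room temperature.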

Assay [10] is described as follows: qHTS to identify inhibitors of the type 1 interferon - major histocompatibility complex class I in skeletal muscle: primary screen against the NCATS Mechanism Interrogation Plate v5.0 (MIPE) Libary (AID 1347411). Further: nearly all actives have a fitted effect of over 65% in size. Further: potency means the concentration at half of the fitted maximal effect. The settings on record: iHSKM cells + IFN-b, HiBiT-tagged MHC-I luminescence, 24 h; series mostly up to 45.8 µM. Put shortly: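 Luminescence from CRISPR HiBit-tagged endogenous HLA-B in human myoblasts reported MHC class I level after 24 h of IFN-beta (4 ng/ml) plus compound. Compounds ran as 11-point 1:3 series, top 46 uM final.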

Assay [11] addresses Calcium and integrin-binding protein 1 (Homo sapiens) (UniProt Q99828). Put plainly: Confirmatory qHTS for Identification of Calcium Integrin Binding Protein 1 (CIB1) Competitor (AID 1508617). Further: nearly all actives have a fitted effect of over 65% in size. The settings on record: CIB1 binding competition assay, biochemical qHTS; series mostly up to 114 µM. Put shortly: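 Binding competition between test compounds and fluorescent alphaIIb peptide for 1 uM CIB1-GST is monitored by FP at 480/540 nm. Final compound range is up to 114 uM; unlabeled peptide serves as reference competitor.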

Molecules are shown by their SMILES. Inconclusive results are not listed. Calls of active or inactive are those of the source. The call rests on the fitted dose curve; in most records, active means well fitted curve in the direction sought with a large enough effect; inconclusive means small, poorly fitted or top-dose-only effect, or another doubt; inactive means no such curve, though single readings can be large; an effect the other way counts as inactive or inconclusive.

Chain of Protein phosphatase 1D (Homo sapiens) (O15297 whole entry, looked up): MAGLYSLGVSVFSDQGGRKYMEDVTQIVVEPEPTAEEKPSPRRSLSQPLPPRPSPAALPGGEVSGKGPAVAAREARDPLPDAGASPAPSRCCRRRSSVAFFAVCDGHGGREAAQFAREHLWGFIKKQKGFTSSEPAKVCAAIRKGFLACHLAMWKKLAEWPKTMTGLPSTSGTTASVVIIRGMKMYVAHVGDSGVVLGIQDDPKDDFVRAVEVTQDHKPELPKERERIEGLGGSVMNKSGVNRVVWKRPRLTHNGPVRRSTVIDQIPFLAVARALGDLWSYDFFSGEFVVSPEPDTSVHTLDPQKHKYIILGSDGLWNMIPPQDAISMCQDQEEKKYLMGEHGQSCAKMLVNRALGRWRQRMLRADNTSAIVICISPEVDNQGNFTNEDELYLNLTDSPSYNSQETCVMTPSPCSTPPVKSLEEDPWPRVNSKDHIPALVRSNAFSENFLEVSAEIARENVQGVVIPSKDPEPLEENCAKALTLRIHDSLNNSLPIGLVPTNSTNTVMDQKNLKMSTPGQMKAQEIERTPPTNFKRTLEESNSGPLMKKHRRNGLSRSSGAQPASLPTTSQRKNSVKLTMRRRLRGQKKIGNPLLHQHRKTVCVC
Chain of Calcium and integrin-binding protein 1 (Homo sapiens) (Q99828 whole entry, looked up): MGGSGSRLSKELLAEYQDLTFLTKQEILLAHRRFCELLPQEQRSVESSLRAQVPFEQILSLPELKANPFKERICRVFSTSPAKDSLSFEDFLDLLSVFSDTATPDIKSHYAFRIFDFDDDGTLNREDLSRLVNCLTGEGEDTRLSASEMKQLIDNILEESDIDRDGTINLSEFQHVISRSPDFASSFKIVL

Consider `O[C@@H](CNC[C@H](O)[C@H]1CCc2cc(F)ccc2O1)[C@@H]1CCc2cc(F)ccc2O1`, for which the Potency in assay [1] was 26.4 µM (active). Also, the compound was called inactive in [2], in assay [3] and in assay [5]. In assay [4], the Potency entry is “inactive”.
As for `Cc1cccc(N(C)C(=S)Oc2ccc3ccccc3c2)c1`, the Potency entry in assay [1] and in assay [4] was “inactive” in each case. The outcome in assay [2], in assay [3] and in [5] was inactive.
For the compound `COC(=O)Nc1nc2ccc(S(=O)c3ccccc3)cc2[nH]1` (configuration not stated), the outcome in assay [2], in [3] and in [5] was inactive. The Potency in assay [4] is 0.355 µM (active).
For `Cc1ncc([N+](=O)[O-])n1CCO`, the compound was called inactive in assay [2], in assay [3] and in assay [5]. For the same compound, the Potency result in assay [4] was “inactive”.
With `N=C(N)c1ccc(OCCCCCOc2ccc(C(=N)N)cc2)cc1`, the call in assay [2], in assay [3] and in assay [5] was inactive.
`Cc1cccc(Nc2ccncc2S(=O)(=O)NC(=O)NC(C)C)c1`: the compound was classed as inactive in assay [2], in assay [3] and in [5]. In assay [4], the Potency entry was “inactive”.
In the case of `CN1CCN(c2c(F)cc3c(=O)c(C(=O)O)cn(CCF)c3c2F)CC1`, the result in assay [2] and in assay [3] was inactive. For the same compound, the Potency entry in assay [4] was “inactive”.
`CCn1cc(C(=O)O)c(=O)c2cc(F)c(N3CCNCC3)nc21`: the Potency result in [1], in [4] and in [7] was “inactive” each time. The call in [2], in [3], in assay [5] and in assay [6] was inactive.
For the compound `Cc1noc(NS(=O)(=O)c2ccc(N)cc2)c1C`, the outcome in [2] and in assay [3] was inactive. Moreover, the Potency result in assay [4] is “inactive”.
As to `CS(=O)(=O)c1ccc([C@@H](O)[C@@H](CO)NC(=O)C(Cl)Cl)cc1`, the Potency entry in assay [1] and in [4] was “inactive” each time. The call in assay [2], in [3] and in assay [5] was inactive.
Turning to `CCc1c2c(nc3ccc(OC(=O)N4CCC(N5CCCCC5)CC4)cc13)-c1cc3c(c(=O)n1C2)COC(=O)[C@]3(O)CC`, the compound was classed as inactive in assay [2] and in assay [3].
On to `NC(=O)N1c2ccccc2CC(=O)c2ccccc21`, for which the Potency entry in assay [1] and in [4] was “inactive” each time. Further, the outcome in [2] and in assay [5] was inactive.
For `CN1CCCC(n2nc(Cc3ccc(Cl)cc3)c3ccccc3c2=O)CC1` (configuration not stated), the Potency result in assay [1] and in assay [4] was “inactive” each time. Further, the call in assay [2], in assay [3], in [5] and in assay [6] was inactive. Further, the Potency in assay [7] was 20 µM (active).
Regarding `C[C@@H]1C[C@H]2[C@@H]3CCC4=CC(=O)C=C[C@]4(C)[C@@]3(Cl)[C@@H](O)C[C@]2(C)[C@@]1(OC(=O)c1ccco1)C(=O)CCl`, the Potency result in assay [1] and in assay [4] was “inactive” throughout. Besides, the call in [2], in assay [3] and in [5] was inactive.
Regarding `O=C(O)c1cccnc1`, the compound was called inactive in [2], in [3] and in assay [5].
Regarding `COc1ccc2c(c1)c(CC(=O)OCC(=O)O)c(C)n2C(=O)c1ccc(Cl)cc1`, the Potency entry in [1] and in assay [4] was “inactive” throughout. Moreover, the result in assay [2] and in assay [5] was inactive.
With `CCN(C)C(=O)Oc1cccc([C@H](C)N(C)C)c1`, the Potency result in [1] and in assay [4] was “inactive” throughout. Further, the result in assay [2], in assay [3] and in assay [5] was inactive.
As to `CO[C@@H]1[C@@H](OC(N)=O)[C@@H](O)[C@H](Oc2ccc3c(O)c(NC(=O)c4ccc(O)c(CC=C(C)C)c4)c(=O)oc3c2C)OC1(C)C`, the Potency entry in assay [1] and in assay [4] was “inactive” throughout. Also, the outcome in [3] and in [5] was inactive. Further, the Potency in [7] was 35.5 µM (active).
As for `COC(=O)Nc1nc2ccc(Sc3ccccc3)cc2[nH]1`, the result in assay [3] and in assay [5] was inactive. Moreover, in assay [4], the Potency was 0.199 µM (active).
For the compound `CN1CCN(c2c(F)cc3c(=O)c(C(=O)O)cn4c3c2OCN4C)CC1`, the Potency result in assay [1] and in assay [4] was “inactive” in each case. The call in [2], in [3] and in [5] was inactive.
`Cc1ccc(S(=O)(=O)N[C@@H](Cc2ccccc2)C(=O)CCl)cc1`: the result in assay [8] and in [9] was inactive.
As to `CC(=O)CC(c1ccccc1)c1c(O)c2ccccc2oc1=O` (configuration not stated), the Potency in [10] is 13.1 µM (active). For the same compound, the compound was classed as inactive in assay [2] and in assay [3]. Moreover, in assay [4], the Potency result is “inactive”.
For the compound `Clc1ccccc1CN1CCc2sccc2C1`, the compound was classed as inactive in [2] and in assay [3].
Turning to `O=S(=O)(c1cccc2cnccc12)N1CCCNCC1`, the Potency result in [10] and in assay [4] was “inactive” each time. The compound was classed as inactive in [2], in [3] and in assay [5].
In the case of `C1CCC(C(CC2CCCCN2)C2CCCCC2)CC1` (configuration not stated), the call in assay [2], in assay [3] and in assay [5] was inactive. In assay [4], the Potency entry is “inactive”.
As to `CC(C)(C)C(=O)OCOP(=O)(COCCn1cnc2c(N)ncnc21)OCOC(=O)C(C)(C)C`, in assay [1], the Potency entry was “inactive”. The call in assay [2], in [3] and in [5] was inactive.
In the case of `CNCC[C@H](Oc1cccc2ccccc12)c1cccs1`, the compound was classed as inactive in assay [2], in assay [3], in [5] and in assay [6]. The Potency result in assay [7] was “inactive”.
`CO[C@@]12[C@H](COC(N)=O)C3=C(C(=O)C(C)=C(N)C3=O)N1C[C@@H]1N[C@@H]12`: the result in [2], in [3], in assay [11] and in assay [5] was inactive. For the same compound, the Potency entry in assay [4] was “inactive”.
